Screens as filed in PubChem BioAssay.
Only some compounds are listed: those with a hit (about 1.9% of all), similar ones and a draw of the others.
KLF5 inh: suppresses KLF5 promoter-driven expression; DLD-1 KLF5 promoter-luciferase reporter, luminescence; inhibition, % at 5 µM; actives 0.23% (n = 290,000); AID 1700;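 active = inhibition above a per-plate limit of that plate's mean compound inhibition plus 3 SD, cut at about 60% in these data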;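 also: 0% = DMSO wells and 100% = LY294002 at 200 µM; higher means less KLF5 promoter-driven luciferase light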
IEC-6 tox-1: IEC-6 cytotoxicity, counter-screen for KLF5 inhibitors. actives 0.78% (n = 290,000). inhibition, % at 5 µM. luminescence viability;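 also: 0% = plate median of test compound wells and 100% = cytotoxic reference compound wells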
BaF3 tox: parental Ba/F3 viability inhibition as JAK2V617F counter-screen; CellTiter-Glo ATP luminescence; inhibition, % at 5.6 µM; actives 1.1% (n = 220,000);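 active = inhibition above a per-campaign cutoff, the mean inhibition of all tested compounds plus 3 SD, cut at about 27% in these data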;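 also: 0% = DMSO wells and 100% = JAK Inhibitor I control wells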
APP 5UTR inh: APP translation inhibition | SH-SY5Y APP 5'UTR-luciferase reporter, luminescence | actives 0.82% (n = 190,000) | inhibition, % at 2 µM;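 active = inhibition above a set limit, derived from the sample mean plus 3 SD, cut at about 45% in these data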
Ba/F3 V617F tox: loss of viability in JAK2V617F-driven Ba/F3 cells. Ba/F3 EpoR-JAK2V617F viability, ATP luminescence. inhibition, % at 5.6 µM. actives 1.1% (n = 220,000);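 active = inhibition above the campaign mean plus 3 SD over all tested compounds, cut at about 24% in these data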;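 also: cytokine-independent growth of Ba/F3 cells driven by EpoR plus mutant JAK2; 0% = DMSO-treated cells and 100% = JAK inhibitor I control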
KLF5 inh confirm: KLF5 inhibition, confirmation assay; actives 79% (n = 610); inhibition, % at 4 µM; DLD-1 KLF5 promoter firefly luciferase reporter, luminescence; shares compounds with KLF5 inh;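 active = inhibition above a set limit taken from the earlier primary screen, cut at about 63% in these data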;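 also: 0% = DMSO wells and 100% = LY294002 at 200 µM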
IEC-6 tox-2: rat IEC-6 cytotoxicity, KLF5 inhibitor counter-screen; shares compounds with KLF5 inh; IEC-6 rat intestinal cells, viability luminescence; inhibition, % at 4 µM; actives 56% (n = 610); in the data active = inhibition above about 23%;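 also: cells exposed to compounds for 48 hours before viability read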
IEC-6 tox confirm: confirmation of cytotoxic compounds in rat IEC-6 intestinal epithelial cells; shares compounds with IEC-6 tox-1; IEC-6 rat intestinal epithelial viability, luminescence; inhibition, % at 5 µM; actives 63% (n = 1,900); AID 1907;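 also: 0% = vehicle and 100% = reference cytotoxic drug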
* = called active by the depositor; . = no result shown. Rule as the data show it, unless noted: active = inhibition above about 22%; inactive = the rest.

SMILES	KLF5 inh	IEC-6 tox-1	BaF3 tox	APP 5UTR inh	Ba/F3 V617F tox	KLF5 inh confirm	IEC-6 tox-2	IEC-6 tox confirm
Cc1ccc(Sc2c(CO)c(-c3ccccc3)nn2C)cc1	72*	86*	82*	95*	80*	84*	56*	.
CC(C)C(OC(=O)c1nsc(Cl)c1Cl)C(=O)NC1CCCCC1 (stereo not given)	-19	-2	.	.	.	.	.	.
O=S(=O)(c1ccc2c(c1)nc(COc1ccc(Cl)cc1)n2CC1CCCO1)N1CCOCC1 (stereo not given)	-15	37*	56*	-4	33*	.	.	-8
COc1ccc(OCCCC(=O)Nc2ncn[nH]2)cc1	-14	-1	12	-6	3	.	.	.
Cc1ccc(Cc2cnc(NC(=O)c3cccs3)s2)cc1	-173	1	-4	-170	-1	.	.	.
CCOc1ccc(N(CC(=O)Nc2ccccc2OCC)S(=O)(=O)c2c(C)noc2C)cc1	75*	90*	.	.	.	79*	59*	54*
COc1ccccc1N1C(=O)c2cccc3c(C(=O)O)ccc(c23)C1=O	-14	-2	3	5	-2	.	.	.
O=C1CC(c2cccnc2)c2cc3c(cc2N1)OCCO3 (stereo not given)	-2	7	12	-8	6	.	.	.
COc1ccc(NS(=O)(=O)c2cccc(NC(=O)c3ccc(Cl)nc3)c2)cc1	12	33*	78*	10	63*	.	.	18
COc1ccc(C2C(O)C(c3c[nH]c4ccccc34)=NN2C(=O)CCl)cc1 (stereo not given)	102*	102*	.	.	.	99*	101*	100*
C=CCn1c(C)nc2c(sc3nc4c(cc32)COC(C)(C)C4)c1=O	-162	-1	7	.	2	.	.	.
CCN(CC)c1ccc(/C=N/NC(=O)c2nnn(-c3nonc3N)c2C(C)C)c(O)c1	50	97*	.	.	.	.	.	68*
CC1CCN(Cc2c(C(=O)N/N=C/c3ccccc3O)nnn2-c2nonc2N)CC1	70*	47*	.	.	.	85*	16	42*
CCOc1ccc2[nH]c(C(=O)N/N=C/c3ccc(OC)cc3)cc2c1	66*	84*	.	.	.	73*	58*	58*
COc1ccccc1Nc1nc(N)nc(CCl)n1	-24	0	2	.	-2	.	.	.
CCCCS(=O)(=O)/C=C\C=C/S(=O)(=O)CCCC	103*	102*	105*	98*	101*	92*	100*	40*
O=C(NNc1ncc(C(F)(F)F)cc1Cl)c1c(Cl)cccc1Cl	71*	46*	83*	15	83*	44	14	32*
O=[N+]([O-])c1ccc(CP(=O)(c2ccccc2)c2ccccc2)cc1	3	6	.	.	.	.	.	.
O=S(=O)(Oc1ccc(Cl)cc1)c1cccc2cccnc12	0	-1	-1	.	-4	.	.	.
CCCCCCCCCC[n+]1cccc2c3ccccc3ccc21	96*	52*	92*	24	101*	65*	38*	36*
Clc1ccc(OCCOCCN2CCc3ccccc3C2)c(Cl)c1	-34	7	3	-7	-2	.	.	.
Cc1ccn(CCC(=O)Nc2ccc(-c3ccno3)cc2)n1	3	8	.	.	.	.	.	.
Cc1ccc(N2C(=O)c3cccc4c(N)ccc(c34)C2=O)c2cccnc12	63*	86*	85*	.	92*	90*	72*	74*
CCCCC(C(=O)NC1CCCC1)N(C(=O)c1snc(C(N)=O)c1N)c1ccc(F)cc1 (stereo not given)	-4	2	.	.	.	.	.	.
Clc1ccc(CSc2nncn2-c2ccccn2)cc1	-18	2	6	0	-2	.	.	.
Cn1cc(S(=O)(=O)Nc2cccc3ccccc23)c(=O)n(C)c1=O	-39	-3	.	.	.	.	.	.
O=CC1=C(c2ccccc2)Oc2ccccc2O1	12	-1	.	.	.	.	.	.
